The values that follow come from PubChem BioAssay (NCATS).

“And” between values parts separate entries of the source, which are not always exact repeats. Equal entries are not always repeated. A number with no mark means an inactive call. Calls follow the shape of the full dose curve.
Potency is read from the fitted curve at half-maximal effect.

Sequence of Glucocorticoid receptor (Homo sapiens) (P04150 whole entry, looked up): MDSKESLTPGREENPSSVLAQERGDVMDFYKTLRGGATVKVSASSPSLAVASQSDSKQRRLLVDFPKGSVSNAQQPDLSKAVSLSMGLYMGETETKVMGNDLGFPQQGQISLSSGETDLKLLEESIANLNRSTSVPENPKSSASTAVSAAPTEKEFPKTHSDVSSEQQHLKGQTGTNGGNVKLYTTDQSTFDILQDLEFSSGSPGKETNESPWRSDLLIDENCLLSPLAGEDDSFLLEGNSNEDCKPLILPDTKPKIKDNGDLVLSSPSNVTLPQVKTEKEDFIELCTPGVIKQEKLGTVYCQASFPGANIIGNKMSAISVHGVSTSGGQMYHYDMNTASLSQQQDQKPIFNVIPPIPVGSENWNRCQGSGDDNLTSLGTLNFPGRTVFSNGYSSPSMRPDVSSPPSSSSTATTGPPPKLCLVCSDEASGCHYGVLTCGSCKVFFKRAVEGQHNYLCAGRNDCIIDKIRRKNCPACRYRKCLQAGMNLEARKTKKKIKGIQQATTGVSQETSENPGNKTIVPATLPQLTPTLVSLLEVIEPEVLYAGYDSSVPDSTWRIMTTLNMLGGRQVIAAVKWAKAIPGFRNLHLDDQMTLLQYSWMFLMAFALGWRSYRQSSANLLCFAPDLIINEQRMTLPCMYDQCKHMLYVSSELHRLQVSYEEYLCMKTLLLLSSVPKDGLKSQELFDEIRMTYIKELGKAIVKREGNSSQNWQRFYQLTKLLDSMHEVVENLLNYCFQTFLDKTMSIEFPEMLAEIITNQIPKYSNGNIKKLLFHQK

In this experiment the target is Glucocorticoid receptor (Homo sapiens) (UniProt P04150). The experiment in a line: GR-EFC Redistribution (AID 451). As to conditions: CHO-K1 GR-EFC translocation, beta-gal luminescence, 2 h. The text has this:
NIH Molecular Libraries Screening Centers Network [MLSCN]
NIH Chemical Genomics Center [NCGC]
The glucocorticoid receptor (GR) is a cytoplasmic receptor that belongs to the nuclear receptor family of ligand-dependent transcription factors. Upon glucocorticoid binding to its receptor, the glucocorticoid-GR complex translocates into the nucleus, where it binds as a dimer to specific DNA sequences (glucocorticoid response elements), enhancing or suppressing transcription of a wide variety of glucocorticoid-responsive genes. In addition to their important roles in normal physiology and metabolism, glucocorticoids are administered exogenously as treatments for a wide variety of allergic, autoimmune, and neoplastic conditions. Identification of compounds that modulate aspects of GR signalling would be useful in dissecting glucocorticoid response pathways as well as developing GR modulators with more targeted clinical effects.
Traditionally, GR modulators have been identified using receptor binding or direct transactivation assays. However, assays for glucocorticoid-dependent nuclear translocation can also be used to screen for compounds affecting GR signaling.
Immunocytochemical staining has been used to assay for GR translocation, but is not suitable for high throughout screening due to the multiple reagent addition and wash steps required. Recently, a novel cell-based GR assay in Enzyme Fragment Complementation (EFC) format was developed by DiscoveRx (Fremont, CA). The assay uses EFC of b-galactosidase (b-gal) as an indicator of GR-translocation in engineered CHO-K1 biosensor cells. The enzyme acceptor (EA) fragment of b-gal resides in the nucleus , as designed through the use of a proprietary set of sequence additions and modifications. The small peptide enzyme donor (ED) fragment of b-gal is fused directly to the C-terminus of GR, and is localized in the cytoplasm is the absence of receptor signaling. Upon binding to a GR ligand, the complex translocates to the nucleus, where intact enzyme activity is restored by complementation and b-gal activity is detected. We optimized this GR-EFC assay in homogenous 1536-well plate assay format for high throughput screening.
NCGC Assay Protocol Summary:
CHO-K1 cells stably expressing NLS-enzyme acceptor fragment (EA) of b-gal and GR-enzyme donor (ED) fragment of b-gal were maintained in F12 medium (Invitrogen, Carlsbad, CA) at 37 Celsius degrees under a humidified atmosphere containing 5% CO2 and 95% air. The medium contained 10% FBS, 2 mM L-glutamine, 50 U/ml penicillin 50 ug/ml streptomycin, and 250 ug/ml hygromycin and 500 ug/ml G418 (Invitrogen).
GR-translocation was measured beta-gal enzyme activity using the PathHunter Detection Kit containing cell membrane permeablizing reagent and beta-gal substrate (DiscoveRx, Fremont, CA). All compounds were screened as titrations from 0.6 nM to 46 uM final concentration. The assay was performed in 1536-well format as follows:
5 uL cell suspension (1,000 cells)/well
Incubation at 37 Celsius degrees for two hours
1.25 uL 1X detection buffer from the kit supplied by DiscoveRx
Incubation at room temperature for one hour
Read plate in luminescence mode in ViewLux plate reader (PerkinElmer)
Keywords: NIH Roadmap, MLSCN, MLI, MLSMR, GR-EFC, GREFC, qHTS, NCGC
As to `NC1(P(=O)(O)O)CCCCC1`, the Potency is more than 9.22 µM. Take `O=C(Nc1ccc([As](=O)(O)O)cc1)Nc1cccc(Cl)c1Cl`: the Potency was more than 9.22 µM. With `Cc1ccc(O)cc1` (tested in a mixture with another compound) the figure was more than 9.22 µM; with `NNc1c(C(N)=O)c2c(N)ncnc2n1[C@@H]1O[C@H](CO)[C@@H](O)[C@@H]1O`, more than 9.22 µM. As for `O=C(O)[C@H]1CCN1`, the figure is more than 46 µM. As for `N=C(N)n1cc(/C=N\N=C(N)N)cn1`, the Potency is more than 9.22 µM. As for `O=C(Nc1cc[c]([Sb](=[O])([OH])[OH])cc1)c1ccccc1`, the figure is more than 9.22 µM; as for `O=C(O)C(Oc1nc(=S)[nH]c(=S)[nH]1)(c1ccc(Cl)cc1)c1ccc(Cl)cc1`, more than 9.22 µM. With `C[C@@H]1Cc2cc3c(cc2C(c2ccc(N)cc2)=NN1)OCO3` the figure was more than 46 µM; with `NC(CCl)=N[C@H]1CN2CCC1CC2`, more than 9.22 µM; with `CN1C[C@H](C(=O)N[C@@]2(C)O[C@@]3(O)[C@H]4CCCN4C(=O)[C@@H](Cc4ccccc4)N3C2=O)C=C2c3cccc4[nH]cc(c34)C[C@@H]21`, more than 9.22 µM. With `C[C@H](Br)C(=O)N[C@H](CO)C(=O)O` the figure was more than 9.22 µM; with `C[N+]1(C)CCc2cc3c(cc2[C@@H]1[C@@H]1OC(=O)c2c1ccc1c2OCO1)OCO3`, more than 46 µM. As for `C[C@]12CC[C@@H]3[C@H](CCC4=CC(=O)CC[C@]43C)[C@]1(O)CC[C@@]2(O)C(=O)CO`, the Potency is more than 9.22 µM. As to `Oc1ccc2c3c1O[C@@H]1c4[nH]c5c(c4C[C@@]4(O)[C@@H](C2)N(CC2CC2)CC[C@]314)C[C@]1(O)[C@@H]2Cc3ccc(O)c4c3[C@@]1(CCN2CC1CC1)[C@H]5O4`, the Potency is more than 46 µM.

Consider `COc1cc2c3cc1Oc1c(O)c(OC)cc4c1[C@@H](Cc1ccc(cc1)Oc1cc(ccc1O)C[C@H]3N(C)CC2)N(C)CC4`, for which the Potency was more than 9.22 µM. With `O=C(NCP(=O)(O)O)c1cccnc1` the figure was more than 9.22 µM.

Turning to `N[C@H](Cn1cc(I)c(=O)[nH]c1=O)C(=O)O`, the Potency is more than 46 µM. As to `c1ccc2c([C@@H]3CCN(CCN4CCOCC4)C3)c[nH]c2c1`, the Potency is more than 9.22 µM.

On to `CC(C)CC(=O)C[C@H](O)C(Cl)(Cl)Cl`, for which the Potency was more than 9.22 µM.

As for `Nc1ncnc2c1ncn2[C@@H]1O[C@@H](COP(=O)(O)CP(=O)(O)OP(=O)(O)O)[C@H](O)[C@@H]1O`, the Potency was more than 46 µM. Consider `Nc1c(C(=O)Nc2ccc([As](=O)(O)O)cc2)cnc2nnnn12`, for which the Potency was more than 9.22 µM.

`C[C@@H](Cc1ccc(O)cc1)NC[C@@H](O)c1cc(O)cc(O)c1`: the Potency was > 46 µM and > 20.6 µM. With `COc1ccc(C[C@@H]2C(=O)N[C@H](C)C(=O)N(C)[C@@H]3C(=O)N(C)[C@@H](Cc4ccc(O)c(c4)Oc4ccc(cc4)[C@H]3O)C(=O)N[C@@H](C)C(=O)N[C@H](C)C(=O)N2C)cc1` the figure was more than 9.22 µM; with `NC(N)=NCCN=C(N)N`, more than 9.22 µM. In the case of `Cc1ccc(NC(=[OH+])c2cc3ccccc3cc2O)c(C)c1.Cc1ccc(NC(=[OH+])c2cc3ccccc3cc2O)c(C)c1.[Ni]`, the Potency is more than 9.22 µM.

For `O=C(O)CNC(=O)c1ccc([As](=O)(O)O)cc1`, the Potency was more than 9.22 µM. Consider `CC(C)N[C@@H](C)Cc1ccc(I)cc1`, for which the Potency was more than 46 µM. As to `O[C@H](CN1CC1)[C@@H](O)CN1CC1`, the Potency was more than 9.22 µM. For the compound `COc1ccc(C(=O)O[C@H]2CC[C@@]3(C)[C@H]4CC[C@H]5[C@]3(C[C@]3(O)[C@H]6CN7C[C@H](C)CC[C@H]7[C@](C)(O)[C@]6(O)[C@H](O)C[C@]53O)O[C@]24O)cc1OC`, the Potency was more than 9.22 µM. Turning to `O=C(c1ccccc1)[C@H]1[C@H](c2ccccc2[N+](=O)[O-])N1C1CCCCC1` (stereo not given in full), the Potency is more than 9.22 µM. With `CN1CCN(c2ccc([N+](=O)[O-])c3[nH]o[n+](=O)c23)CC1` the figure was more than 9.22 µM; with `N[C@H](Cn1oc(=O)[nH]c1=O)C(=O)O`, more than 46 µM; with `C[C@H](c1ccccc1)N1CCN([C@@H](C)c2ccccc2)CC1`, more than 9.22 µM.

`N[C@@H](Cc1cc(Br)c(O)c(Br)c1)C(=O)O`: the Potency was more than 9.22 µM. As for `CC(=O)c1c(O)c(C)c(O)c(Cc2c(O)c3c(c(C(=O)/C=C\c4ccccc4)c2O)OC(C)(C)C=C3)c1O`, the figure is more than 46 µM. Consider `CC(=O)[C@@H]1CC[C@H]2[C@H]3CC[C@H]4C[C@@H](O)CC[C@]4(C)[C@@H]3CC[C@]12C`, for which the Potency is more than 46 µM. With `Cc1ccc(C2(c3ccc(C)c(O)c3C)CCN(C)CC2)c(C)c1O` the figure was more than 9.22 µM; with `CCn1cnc2c(Nc3cccc(Cl)c3)nc(N[C@@H]3CCCC[C@H]3N)nc21`, more than 46 µM; with `c1ccc2c(c1)Sc1ccccc1N2C[C@H]1CN2CCC1CC2`, more than 9.22 µM.
